PubChem BioAssay (EPA / NIEHS)
Records with an inconclusive call do not appear. Activity calls are given as the source filed them. Rule for the calls: active = hit-call score of the fitted dose curve at least 0.9, where 1 is the maximum; inconclusive = response in the unintended direction; inactive = score below 0.9.

Test: ATG_M_06_TRANS: Attagene TRANS-FACTORIAL HepG2 Assay for M06 Transcription Factor (Internal Marker) (AID 2282983)
Conditions: HepG2 Attagene TRANS M06 internal marker reporter
Procedure: ATG_TRANS is a cell-based, multiplexed-readout assay that uses HepG2, a human liver cell line, with measurements taken at 24 hours after chemical dosing in a 24-well plate.ATG_M_06_TRANS is one of 30 assay component(s) measured or calculated from the ATG_TRANS assay. It is designed to make measurements of mRNA induction, a form of inducible reporter, as detected with fluorescence intensity signals by Reverse transcription polymerase chain reaction (RT-PCR) and Capillary electrophoresis technology.Data from the assay component ATG_M_06_TRANS was analyzed into 1 assay endpoint. This assay endpoint, ATG_M_06_TRANS, was analyzed in the positive analysis fitting direction relative to DMSO as the negative control and baseline of activity. Using a type of inducible reporter, measures of mRNA for gain-of-signal activity can be used to understand the background control at the transcription factor-level as they relate to the gene . Furthermore, this assay endpoint can be referred to as a secondary readout, because this assay has produced multiple assay endpoints where this one serves a background control function. To generalize the intended target to other relatable targets, this assay endpoint is annotated to the background measurement intended target family, where the subfamily is internal marker.
Human liver HepG2 cells are transiently transfected with multiple reporter transcription units (MRTUs) in 6-well plates using FuGene 6 reagent (Roche; 3 ml FuGene/1 mg DNA). The MRTU constructs are regulated by a cis-regulating element (promoter). […] A major difference between the CIS and TRANS system is that in CIS activities of endogenous TFs are measured, whereas the TRANS assay evaluates changes in activities of exogenous, chimeric NR-Gal4 proteins. […] At the end of 24 hour incubation, total RNA was isolated using TriZol reagent (Invitrogen). The isolated RNA is then reverse-transcribed using oligo(dT) primer and Mo-MLV reverse transcriptase (Invitrogen) with DNAse I (Ambion) treatment for 30 min. The one-tenth of the produced cDNA was amplified by PCR using Taq DNA polymerase (Invitrogen) and two reporter sequence-specific primers. The PCR products were fluorescently labeled by primer extension with 6-arboxyfluorescein (6-FAM) 5'-labeled reporter sequence-specific primer (2 min at 95 C, 20 s at 68 C and 10 min at 72 C) and these products were digested with 5U of HpaI (New England Biolabs) for 2h at 37 C. The fragments were purified using Qiaquick PCR columns (Qiagen), analyzed on an ABI 3130xL genetic analyzer (Applied Biosystems) with peak positions identified by using a set of X-rhodamine (ROX)-labeled MapMarker1000 molecular weight standards (BioVentures). The raw capillary electrophoresis data was processed using Attagraph software (Attagene).

outcome, inactive:
CCCCCC/C=C\CCCCCCCC(=O)O
O=c1c2ccccc2nnn1CCl
CC(=O)OCCC1CCCCC1
CCCCCC(C)O (stereo not given)
CC(=O)OC(C)C
COC(=O)c1cc(Cl)ccc1[N+](=O)[O-]
C[Si](C)(CCCN)O[Si](C)(C)CCCN
CCOc1ccc(N)c([N+](=O)[O-])c1
COCCOCCOCCOCCOC
CO[Si](OC)(OC)c1ccccc1
C=CCOc1c(Br)cc(Br)cc1Br
c1ccc2c(c1)ccc1ncccc12
CN(C)c1ccc(N=Nc2ccccc2C(=O)O)cc1
O=C1CCC(=O)N1Cl
NC(=O)N=NC(N)=O
Cc1cc(C)c(C(=O)O)c(C)c1
O=Nc1ccc(O)cc1
CC(C)=CC1CC(C)CCO1 (stereo not given)
CCC(=O)Oc1ccc(/C(CC)=C(\CC)c2ccc(OC(=O)CC)cc2)cc1
CCc1ccc2c(c1)C(=O)c1ccccc1C2=O
OCCNCc1ccccc1
CC(=O)OCC(C)OC(C)=O (stereo not given)
O=C(/C=C/C=C/c1ccc2c(c1)OCO2)N1CCCCC1
O=C(c1ccccc1)c1ccc(O)c(O)c1O
Nc1nc2ccccc2[nH]1
O=S1(=O)OC(c2ccc(O)cc2)(c2ccc(O)cc2)c2ccccc21
CCOc1nc(F)cc2nc(S(=O)(=O)Nc3c(Cl)cccc3C(=O)OC)nn12
Cc1ccc(N/N=c2\c(=O)cc/c(=N/Nc3ccc(S(=O)(=O)O)cc3)c2=O)c(C)c1
CC(C)(C)c1n[nH]c(=O)n(N)c1=O
O=S(=O)(Oc1ccc(Cl)cc1Cl)c1ccccc1
OCCc1ccncc1
COC(=O)/C=C\C(=O)O
C=CC(C)(CCC=C(C)C)OC(=O)C(C)C (stereo not given)
Cc1cc(O)c(Cl)c(C)c1Cl
Cc1ccc(C(C)(C)C)cc1
CC(C)CCCC(C)CC=O (stereo not given)
CCOC(=O)c1ccccc1C(=C1C=C(Br)C(=O)C(Br)=C1)c1cc(Br)c(O)c(Br)c1
CC(C)(Oc1ccc(C2CC2(Cl)Cl)cc1)C(=O)O (stereo not given)
Nc1ccc(Oc2ccc(N)c(N)c2)cc1
C=C[C@](C)(O)CC[C@@H]1[C@@]2(C)CCCC(C)(C)[C@@H]2CC[C@@]1(C)O
